Results filed as inconclusive are left out. The source made the active and inactive calls. Rule for the calls, unless noted: active = hit-call score of the fitted dose curve at least 0.9, where 1 is the maximum; inactive = score below 0.9.
Assays:
[1] = ATG_DR4_LXR_CIS: Attagene CIS-FACTORIAL HepG2 Assay for human Liver X Receptor (LXR), DR4 submotif (AID 2282929); details: HepG2 Attagene DR4 cis-reporter, mRNA transcription; actives raise or lower the signal
Outline: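 DR4 cis-reporter in HepG2, 24 h exposure. Detection: RT-PCR, 6-FAM labelling, CE fragment analysis. Endpoint fitted bidirectionally, DMSO = baseline.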

[2] = target: Aryl hydrocarbon receptor (Homo sapiens) (UniProt P35869); experiment: ATG_Ahr_CIS: Attagene CIS-FACTORIAL HepG2 Assay for human Aryl Hydrocarbon Receptor (Ahr) (AID 2282930); details: HepG2 AhR cis-factorial reporter transcription; actives raise or lower the signal
Outline: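 Transient MRTU transfection of HepG2 → 24 h compound exposure → total RNA, oligo(dT) RT → PCR, 6-FAM extension, HpaI cut → CE fluorescence. DMSO = baseline; bidirectional curve fit.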

[3] = ATG_GLI_CIS: Attagene CIS-FACTORIAL HepG2 Assay for human Zinc Finger Protein GLI1 (AID 2282945); details: HepG2, Attagene cis-factorial reporter mRNA, GLI element; actives raise or lower the signal
Outline: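 Bidirectional curve fits relative to DMSO, using reporter mRNA levels from RT-PCR plus capillary electrophoresis. Cells were HepG2 transiently carrying cis-regulated reporter constructs, harvested 24 h after dosing.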

[4] = ATG_GRE_CIS: Attagene CIS-FACTORIAL HepG2 Assay for human Glucocorticoid Response Elements (GRE) (AID 2282947); details: HepG2 GRE cis-reporter, Attagene multiplex mRNA; actives raise or lower the signal
Outline: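 Multiplexed cis-reporter mRNA induction, HepG2, 24 h post-dose. RT-PCR, FAM-labelled, HpaI-digested amplicons by CE. Bidirectional fit vs DMSO.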

[5] = ATG_PBREM_CIS: Attagene CIS-FACTORIAL HepG2 Assay for human Phenobarbital-responsive Enhancer Module (PBREM) (AID 2282955); details: HepG2 PBREM cis-reporter, Attagene multiplexed transcription; actives raise or lower the signal
Outline: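 Transfected liver-derived HepG2 cells exposed 24 h; PBREM reporter transcript quantified via RT-PCR and capillary electrophoresis, with activity in either direction referenced to DMSO.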

[6] = ATG_PXRE_CIS: Attagene CIS-FACTORIAL HepG2 Assay for human Pregnane X Receptor Element (PXRE) (AID 2282957); details: HepG2 Attagene CIS-FACTORIAL PXRE reporter, mRNA; actives raise or lower the signal
Outline: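 Using HepG2 transfected with multiple reporter transcription units, endogenous factor-driven transcription was scored as reporter mRNA after 24 h exposure.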

[7] = ATG_PPRE_CIS: Attagene CIS-FACTORIAL HepG2 Assay for human Peroxisome Proliferator-activated Response Element (PPRE) (AID 2282958); details: HepG2 PPRE cis-element reporter, Attagene transcription factor profiling; actives raise or lower the signal
Outline: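 Measured endpoint: PPRE-controlled reporter mRNA, detected by RT-PCR and capillary electrophoresis fluorescence, from transiently transfected HepG2 cells 24 h after dosing. Curves fitted in both directions using DMSO baseline.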

[8] = ATG_TCF_b_cat_CIS: Attagene CIS-FACTORIAL HepG2 Assay for human T-Cell-Factor with beta-catenin (TCF/b-cat) (AID 2282965); details: HepG2 TCF/beta-catenin cis-reporter transcription, actives raise or lower the signal
Outline: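 Endogenous transcription factor activity is captured through cis-promoter reporter constructs transiently introduced into human HepG2 liver cells. Induced reporter mRNA is measured after 24 h and fitted bidirectionally relative to DMSO.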

[9] = ATG_M_06_TRANS: Attagene TRANS-FACTORIAL HepG2 Assay for M06 Transcription Factor (Internal Marker) (AID 2282983; active = hit-call score of the fitted dose curve at least 0.9, where 1 is the maximum;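 note: reporter transcript level by RT-PCR then capillary electrophoresis fluorescence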); details: HepG2 Attagene TRANS M06 internal marker reporter
Outline: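 Background control endpoint: reporter mRNA from transiently transfected HepG2 after 24 h dosing, detected by RT-PCR with capillary electrophoresis fluorescence. Analysed for gain versus DMSO.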

[10] = target: Nuclear receptor subfamily 4 group A member 2 (Homo sapiens) (UniProt P43354); experiment: ATG_NURR1_TRANS: Attagene TRANS-FACTORIAL HepG2 Assay for human Nuclear Receptor Related Protein 1 (NURR1) (AID 2282985; active = hit-call score of the fitted dose curve at least 0.9, where 1 is the maximum); details: HepG2 Attagene TRANS reporter, mRNA readout
Outline: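 Measures transcriptional activation by an exogenous NR-Gal4 chimera in transfected HepG2 liver cells. After 24 h, reporter RNA is reverse-transcribed, amplified and resolved by capillary electrophoresis; DMSO defines baseline.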

[11] = target: Myc proto-oncogene protein (Homo sapiens) (UniProt P01106); experiment: ATG_Myc_CIS: Attagene CIS-FACTORIAL HepG2 Assay for human Myelocytomatosis (Myc) Proto-Oncogene Transcription Factor (AID 2282990); details: HepG2, Attagene cis-reporter transcription factor activity; actives raise or lower the signal
Outline: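 HepG2, transient MRTU transfection (cis promoters, endogenous TFs); 24 h dosing; TriZol RNA → oligo(dT) RT → PCR → 6-FAM primer extension → HpaI cut → CE. Bidirectional fit vs DMSO.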

[12] = target: human Peroxisome Proliferator-activated Receptor alpha (PPARa), PPARA (gene 5465) (UniProt Q07869); experiment: ATG_PPARa_TRANS: Attagene TRANS-FACTORIAL HepG2 Assay for human Peroxisome Proliferator-activated Receptor alpha (PPARa) (AID 2283001; active = hit-call score of the fitted dose curve at least 0.9, where 1 is the maximum;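 for AC50: potency for gain of reporter signal over DMSO so agonist or activator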)
Outline: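 Transfected HepG2 cells treated with test chemical for 24 h. RNA isolated, reverse-transcribed with oligo(dT), PCR-amplified, FAM-labelled and HpaI-digested. Fragments sized by capillary electrophoresis; gain-of-signal fit relative to DMSO.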

[13] = target: Nuclear receptor subfamily 1 group I member 2 (Homo sapiens) (UniProt O75469); experiment: ATG_PXR_TRANS: Attagene TRANS-FACTORIAL HepG2 Assay for human Pregnane X Receptor (PXR) (AID 2283008; active = hit-call score of the fitted dose curve at least 0.9, where 1 is the maximum)
Outline: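 Multiplexed TRANS reporter panel in HepG2; this component tracks PXR-Gal4-driven reporter mRNA after 24 h dosing, measured by RT-PCR with capillary electrophoresis fluorescence, fitted against DMSO.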

[14] = target: Retinoic acid receptor RXR-alpha (Homo sapiens) (UniProt P19793); experiment: ATG_RXRa_TRANS: Attagene TRANS-FACTORIAL HepG2 Assay for human Retinoid X Receptor alpha (RXRa) (AID 2283012; active = hit-call score of the fitted dose curve at least 0.9, where 1 is the maximum)
Outline: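 Read-out: fluorescent reporter-transcript fragments quantified by capillary electrophoresis after RT-PCR. Transiently transfected HepG2 cells carrying GAL4-UAS reporters and NR-GAL4 chimeras were exposed to chemical for 24 h; activity scored as increase over DMSO.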

[15] = target: human Retinoid X Receptor beta (RXRb), RXRB (gene 6257) (UniProt P28702); experiment: ATG_RXRb_TRANS: Attagene TRANS-FACTORIAL HepG2 Assay for human Retinoid X Receptor beta (RXRb) (AID 2283013; active = hit-call score of the fitted dose curve at least 0.9, where 1 is the maximum)
Outline: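 Read-out: reporter mRNA induction via RT-PCR plus capillary electrophoresis fluorescence, analysed as signal increase relative to DMSO. Cells were human HepG2, transiently transfected with GAL4-UAS reporter constructs and chimeric receptor-Gal4 fusions, dosed for 24 h.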

[16] = ATG_SREBP_CIS: Attagene CIS-FACTORIAL HepG2 Assay for human Sterol Regulatory Element Binding (SREBP) (AID 2282962); details: HepG2 Attagene cis-factorial SREBP reporter, mRNA; actives raise or lower the signal
Outline: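 In this cis-format assay, HepG2 liver cells express reporters controlled by promoter elements responsive to native transcription factors. Exposure lasts 24 h; reporter mRNA fluorescence from capillary electrophoresis gives the signal, fitted bidirectionally against DMSO.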

[17] = target: X-box-binding protein 1 (Homo sapiens) (UniProt P17861); experiment: ATG_Xbp1_CIS: Attagene CIS-FACTORIAL HepG2 Assay for human X-box Binding Protein 1 (XBP1) (AID 2282972); details: HepG2 XBP1 cis-element reporter, Attagene multiplex; actives raise or lower the signal
Outline: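 Changes in reporter transcript abundance, read by RT-PCR and capillary electrophoresis, reflect endogenous transcription factor activity. Transfected HepG2 cells received compound for 24 hours; DMSO defined baseline for bidirectional analysis.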

[18] = ATG_M_19_TRANS: Attagene TRANS-FACTORIAL HepG2 Assay for M19 Transcription Factor (Internal Marker) (AID 2282974; active = hit-call score of the fitted dose curve at least 0.9, where 1 is the maximum); details: HepG2 Attagene TRANS-FACTORIAL M19 internal marker reporter
Outline: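 Using RT-PCR and capillary electrophoresis, reporter mRNA from transiently transfected human HepG2 cells was quantified following 24 h exposure; activity was fitted in the positive direction against DMSO.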

[19] = ATG_GAL4_TRANS: Attagene TRANS-FACTORIAL HepG2 Assay for GAL4 (Internal Marker) (AID 2282976; active = hit-call score of the fitted dose curve at least 0.9, where 1 is the maximum); details: HepG2 Attagene TRANS GAL4 internal marker reporter
Outline: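 First, HepG2 cells were transfected with reporter units under GAL4-UAS control. Next, they were treated with chemical for 24 h. Finally, RNA was reverse-transcribed, PCR-amplified, FAM-labelled and resolved by capillary electrophoresis, with induction scored against DMSO.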

[20] = TOX21_p53_BLA_p5_viability: Viability Assessment in the Tox21 HCT-116 p53 Agonism Beta-lactamase Assay, Phase 5 (AID 2283600; active = hit-call score of the fitted dose curve at least 0.9, where 1 is the maximum)
Outline: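 Workflow: seed 4000 cells per well, wait 5 h, add compounds (DMSO, 217-fold dilution), incubate 16 h, load CCF4-AM 2 h, add CellTiter-Glo, read luminescence after 30 min.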

Measured: AC50

Sequence of Nuclear receptor subfamily 4 group A member 2 (Homo sapiens) (P43354 whole entry, looked up, the tested form may be a part): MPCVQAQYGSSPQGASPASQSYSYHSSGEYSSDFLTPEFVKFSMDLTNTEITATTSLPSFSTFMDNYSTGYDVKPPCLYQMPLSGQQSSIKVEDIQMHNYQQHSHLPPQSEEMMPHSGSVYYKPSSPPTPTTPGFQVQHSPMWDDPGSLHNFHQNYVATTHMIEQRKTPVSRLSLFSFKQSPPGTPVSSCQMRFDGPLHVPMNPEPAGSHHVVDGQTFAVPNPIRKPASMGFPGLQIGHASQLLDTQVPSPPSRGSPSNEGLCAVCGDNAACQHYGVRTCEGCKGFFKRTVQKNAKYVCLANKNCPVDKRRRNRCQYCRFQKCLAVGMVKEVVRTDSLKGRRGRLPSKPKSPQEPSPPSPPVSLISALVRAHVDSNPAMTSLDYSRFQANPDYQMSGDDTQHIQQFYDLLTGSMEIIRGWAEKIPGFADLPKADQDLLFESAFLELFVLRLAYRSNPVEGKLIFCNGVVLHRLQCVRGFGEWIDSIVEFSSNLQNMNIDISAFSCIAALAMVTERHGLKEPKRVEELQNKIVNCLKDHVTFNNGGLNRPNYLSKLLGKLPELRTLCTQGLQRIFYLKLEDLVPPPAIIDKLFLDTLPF
Sequence of Myc proto-oncogene protein (Homo sapiens) (P01106 whole entry, looked up): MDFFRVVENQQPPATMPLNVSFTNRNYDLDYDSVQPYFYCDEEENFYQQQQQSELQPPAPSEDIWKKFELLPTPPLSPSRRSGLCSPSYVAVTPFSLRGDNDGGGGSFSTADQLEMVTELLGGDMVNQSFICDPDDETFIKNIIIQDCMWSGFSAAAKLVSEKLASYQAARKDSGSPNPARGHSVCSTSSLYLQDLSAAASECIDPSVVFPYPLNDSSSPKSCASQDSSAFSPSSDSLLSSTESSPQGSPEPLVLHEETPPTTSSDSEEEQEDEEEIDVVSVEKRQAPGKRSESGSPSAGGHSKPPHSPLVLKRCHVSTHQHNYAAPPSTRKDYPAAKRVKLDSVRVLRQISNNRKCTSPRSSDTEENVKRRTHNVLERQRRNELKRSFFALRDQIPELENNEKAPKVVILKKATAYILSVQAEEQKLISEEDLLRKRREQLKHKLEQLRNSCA
Sequence of human Retinoid X Receptor beta (RXRb), RXRB (gene 6257) (P28702 whole entry, looked up, the tested form may be a part): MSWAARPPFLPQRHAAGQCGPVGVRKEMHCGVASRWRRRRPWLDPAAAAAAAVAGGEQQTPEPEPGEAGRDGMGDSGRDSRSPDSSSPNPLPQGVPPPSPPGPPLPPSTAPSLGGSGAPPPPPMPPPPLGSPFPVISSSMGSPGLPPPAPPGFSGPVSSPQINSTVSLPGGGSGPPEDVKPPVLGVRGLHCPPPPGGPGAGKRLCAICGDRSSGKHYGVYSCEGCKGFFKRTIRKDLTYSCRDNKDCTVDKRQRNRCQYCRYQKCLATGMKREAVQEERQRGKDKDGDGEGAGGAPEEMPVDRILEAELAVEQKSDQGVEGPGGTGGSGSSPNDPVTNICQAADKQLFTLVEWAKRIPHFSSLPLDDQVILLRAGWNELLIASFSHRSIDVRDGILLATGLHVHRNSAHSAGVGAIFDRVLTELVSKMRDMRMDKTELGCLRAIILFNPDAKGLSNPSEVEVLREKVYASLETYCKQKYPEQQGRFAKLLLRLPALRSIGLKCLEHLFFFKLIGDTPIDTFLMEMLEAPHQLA
Sequence of human Peroxisome Proliferator-activated Receptor alpha (PPARa), PPARA (gene 5465) (Q07869 whole entry, looked up, the tested form may be a part): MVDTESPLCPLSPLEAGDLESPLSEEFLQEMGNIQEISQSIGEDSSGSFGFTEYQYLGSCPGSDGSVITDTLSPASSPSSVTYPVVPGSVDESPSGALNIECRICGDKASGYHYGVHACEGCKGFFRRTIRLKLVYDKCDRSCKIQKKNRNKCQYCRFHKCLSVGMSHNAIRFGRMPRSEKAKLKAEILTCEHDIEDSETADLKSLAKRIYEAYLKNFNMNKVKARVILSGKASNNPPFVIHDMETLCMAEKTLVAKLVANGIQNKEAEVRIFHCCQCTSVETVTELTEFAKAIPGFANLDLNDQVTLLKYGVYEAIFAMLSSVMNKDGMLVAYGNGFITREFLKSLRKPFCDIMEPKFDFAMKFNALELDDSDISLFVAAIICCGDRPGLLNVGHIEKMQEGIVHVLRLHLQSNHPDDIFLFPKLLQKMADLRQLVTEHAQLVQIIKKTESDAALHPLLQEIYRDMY
Sequence of Aryl hydrocarbon receptor (Homo sapiens) (P35869 whole entry, looked up): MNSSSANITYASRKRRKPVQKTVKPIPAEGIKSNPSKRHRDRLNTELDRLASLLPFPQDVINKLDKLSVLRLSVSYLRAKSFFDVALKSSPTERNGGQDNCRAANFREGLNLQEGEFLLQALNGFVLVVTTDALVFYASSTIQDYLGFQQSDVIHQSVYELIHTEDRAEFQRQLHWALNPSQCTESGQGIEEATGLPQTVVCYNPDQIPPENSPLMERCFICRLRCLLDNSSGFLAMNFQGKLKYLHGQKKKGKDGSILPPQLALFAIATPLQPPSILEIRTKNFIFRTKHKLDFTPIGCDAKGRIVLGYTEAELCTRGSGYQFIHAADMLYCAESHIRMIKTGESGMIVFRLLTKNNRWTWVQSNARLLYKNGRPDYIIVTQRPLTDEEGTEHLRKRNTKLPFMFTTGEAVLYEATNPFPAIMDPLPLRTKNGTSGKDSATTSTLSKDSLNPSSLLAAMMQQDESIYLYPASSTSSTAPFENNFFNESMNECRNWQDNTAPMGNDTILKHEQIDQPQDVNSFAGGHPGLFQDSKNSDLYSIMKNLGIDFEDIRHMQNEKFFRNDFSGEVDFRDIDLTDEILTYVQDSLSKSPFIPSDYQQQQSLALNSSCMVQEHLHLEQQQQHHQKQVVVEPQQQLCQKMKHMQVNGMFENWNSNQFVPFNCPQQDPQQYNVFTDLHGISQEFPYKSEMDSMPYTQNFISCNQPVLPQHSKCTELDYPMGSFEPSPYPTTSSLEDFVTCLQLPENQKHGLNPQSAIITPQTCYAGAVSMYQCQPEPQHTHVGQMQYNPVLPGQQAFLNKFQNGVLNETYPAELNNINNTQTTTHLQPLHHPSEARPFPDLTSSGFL
Sequence of Retinoic acid receptor RXR-alpha (Homo sapiens) (P19793 whole entry, looked up, the tested form may be a part): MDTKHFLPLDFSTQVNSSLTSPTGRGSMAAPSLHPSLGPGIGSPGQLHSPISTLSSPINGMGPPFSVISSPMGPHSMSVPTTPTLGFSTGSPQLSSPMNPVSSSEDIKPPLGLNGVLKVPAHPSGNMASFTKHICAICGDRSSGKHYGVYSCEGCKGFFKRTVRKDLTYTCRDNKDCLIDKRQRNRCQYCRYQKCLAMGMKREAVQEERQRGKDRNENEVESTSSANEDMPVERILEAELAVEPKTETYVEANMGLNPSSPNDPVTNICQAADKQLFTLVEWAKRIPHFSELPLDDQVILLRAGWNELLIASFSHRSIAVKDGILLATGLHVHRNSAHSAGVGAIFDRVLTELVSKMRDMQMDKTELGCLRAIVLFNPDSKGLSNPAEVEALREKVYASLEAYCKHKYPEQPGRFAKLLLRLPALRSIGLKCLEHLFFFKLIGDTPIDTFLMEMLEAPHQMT
Sequence of Nuclear receptor subfamily 1 group I member 2 (Homo sapiens) (O75469 whole entry, looked up, the tested form may be a part): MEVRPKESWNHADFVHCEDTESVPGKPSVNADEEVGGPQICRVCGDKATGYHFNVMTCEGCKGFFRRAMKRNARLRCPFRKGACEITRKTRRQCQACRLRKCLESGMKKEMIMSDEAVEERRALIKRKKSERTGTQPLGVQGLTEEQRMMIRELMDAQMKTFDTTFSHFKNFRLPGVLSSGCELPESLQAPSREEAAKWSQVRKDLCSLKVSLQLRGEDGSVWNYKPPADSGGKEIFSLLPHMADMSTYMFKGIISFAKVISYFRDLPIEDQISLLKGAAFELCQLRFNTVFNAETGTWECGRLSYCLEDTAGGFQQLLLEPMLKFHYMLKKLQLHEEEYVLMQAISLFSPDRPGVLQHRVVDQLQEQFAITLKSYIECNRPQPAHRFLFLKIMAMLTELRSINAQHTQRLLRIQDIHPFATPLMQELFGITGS
Sequence of X-box-binding protein 1 (Homo sapiens) (P17861 whole entry, looked up): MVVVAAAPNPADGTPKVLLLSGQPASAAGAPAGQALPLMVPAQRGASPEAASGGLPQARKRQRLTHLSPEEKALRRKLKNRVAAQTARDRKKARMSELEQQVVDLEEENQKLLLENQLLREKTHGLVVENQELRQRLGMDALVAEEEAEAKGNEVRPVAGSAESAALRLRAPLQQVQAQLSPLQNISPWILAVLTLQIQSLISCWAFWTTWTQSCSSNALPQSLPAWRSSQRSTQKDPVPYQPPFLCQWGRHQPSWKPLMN

CNC(=O)Oc1cc(C)c(SC)c(C)c1
active: [6] 26.7 µM | [7] 36.4 µM | [13] 13.3 µM | [15] 30.2 µM
not listed: [16] | [17] | [18] | [19] | [20]
inactive: all other assays above

Clc1ccc(-c2ccccc2)cc1
not listed: [6] | [12] | [20]
inactive: all other assays above

O=C(O)c1cc[c]([Hg][Cl])cc1
active: [17] 7.19 µM | [15] 53.8 µM
not listed: [6] | [12] | [13] | [18] | [20]
inactive: all other assays above

ClCCCCCCCl
inactive: [1] | [2] | [4] | [5] | [6] | [8] | [9] | [10] | [11] | [12] | [15]

CCC(C)c1cc([N+](=O)[O-])cc([N+](=O)[O-])c1OC(=O)C=C(C)C (stereo unspecified)
active: [8] 31.8 µM | [17] 27.2 µM | [13] 1.6 µM
not listed: [3] | [6] | [11] | [18]
inactive: all other assays above

C[N+](C)(C)CC(=O)O
inactive: [1] | [2] | [3] | [6] | [7] | [16] | [17] | [18] | [19] | [11] | [14]

CN(N=O)c1ccccc1
inactive: [1] | [2] | [4] | [5] | [6] | [7] | [16] | [17] | [9] | [12] | [13]

O=c1[nH]c(Cl)c(Cl)cc1Cl
active: [2] 13.8 µM | [6] 38.7 µM | [7] 15.8 µM
not listed: [3] | [4] | [9] | [10] | [19]
inactive: all other assays above

N#Cc1cc(I)c(O)c(I)c1
active: [7] 29.1 µM | [17] 33.6 µM | [12] 8.29 µM
not listed: [8] | [9] | [10] | [15] | [16]
inactive: all other assays above

Nc1ccc([N+](=O)[O-])cc1N
active: [2] 24.7 µM
not listed: [3] | [4] | [5] | [12] | [18]
inactive: all other assays above

COC(C)(C)CCC[C@H](C)C/C=C/C(C)=C/C(=O)OC(C)C
active: [1] 72.9 µM | [3] 145 µM | [10] 121 µM | [13] 16.3 µM
not listed: [4] | [6] | [7] | [8] | [19]
inactive: all other assays above

C[N+](=O)[O-]
not listed: [5] | [10] | [13] | [15] | [18]
inactive: all other assays above

Nc1c(Cl)c(Cl)c(Cl)c(Cl)c1Cl
active: [2] 31.4 µM | [6] 15.4 µM | [13] 13.3 µM | [15] 28.6 µM
not listed: [18] | [19] | [20]
inactive: all other assays above

CCOP(=O)(OCC)Oc1ccc([N+](=O)[O-])cc1
active: [6] 26.8 µM
not listed: [4] | [8] | [10] | [12] | [17] | [19]
inactive: all other assays above

CCNCC
not listed: [3] | [5] | [10] | [11] | [13] | [15] | [20]
inactive: all other assays above

CCCCCCC1CCOC1=O (stereo unspecified)
active: [6] 100 µM
not listed: [7] | [9] | [10] | [14] | [15]
inactive: all other assays above

COc1ccc(CO)cc1
not listed: [5] | [8] | [10] | [13]
inactive: all other assays above

CC1(C)[C@H](C(=O)O[C@H](C#N)c2cccc(Oc3ccccc3)c2)[C@@H]1C=C(Br)Br
active: [6] 0.312 µM | [13] 0.166 µM
not listed: [3] | [5] | [9] | [12] | [14]
inactive: all other assays above

Reference: PubChem BioAssay (EPA / NIEHS)
